Assay results from PubChem BioAssay (NCATS).
Inconclusive results are not listed. Activity calls are given as the source filed them. Unless noted, calls come from the whole dose curve; as a rule, active = well fitted curve in the direction sought with a large enough effect; inconclusive = small, poorly fitted or top-dose-only effect, or another doubt; inactive = no such curve, though single readings can be large; an effect the other way counts as inactive or inconclusive.

Assays:
[1] = Cell Viability - BJ (AID 421; calls by dose curve;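 note: potency is the fitted concentration of half-maximal effect; cells exposed to compound for 40 hours at 37 °C before readout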); conditions: BJ fibroblast viability, qHTS
Procedure, shortened: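 Luminescent ATP signal (CellTiter-Glo, 20 min at room temperature) served as the read-out of viable BJ cells after 40 hours of compound treatment. Responses were scaled between DMSO and 100 uM tamoxifen, and AC50 values were obtained by Hill modeling.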

[2] = Cell Viability - Jurkat (AID 426;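 active = dose-dependent loss of cell ATP signal giving a full or clear fitted curve, ranked by lower potency value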; note: potency is the fitted concentration of half-maximal effect); conditions: qHTS
Procedure, shortened: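 Seed 5000 Jurkat E6-1 cells/well; add compound; incubate 40 hr at 37 °C; add CellTiter-Glo; wait 20 min at room temperature; read luminescence. Fit concentration-response with Hill equation for AC50.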

[3] = Cell Viability - Hek293 (AID 427;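 active = compounds whose dose-response curve shows a full or clear partial loss of cell viability, called from curve shape rather than a numeric limit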;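 note: potency is the fitted concentration of half-maximal effect; cells exposed to compound for 40 hours at 37 °C before reading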); conditions: qHTS
Procedure, shortened: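 Luminescent ATP read-out (CellTiter-Glo, 20 min RT) after 40 hr compound exposure at 37 °C in complete medium. Signal normalized to DMSO (basal) and 100 uM tamoxifen (100% inhibition); concentration-response fitted with the standard Hill equation to give AC50.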

[4] = Cell Viability - HepG2 (AID 433; calls by dose curve;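 note: potency is the fitted concentration of half-maximal effect; potency for ATP loss meaning cytotoxicity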); conditions: qHTS
Procedure, shortened: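 HepG2 cells, 1500 per well, treated 40 hr at 37 °C in complete medium; viability from intracellular ATP by CellTiter-Glo luminescence. Normalized to DMSO and 100 uM tamoxifen; AC50 from Hill fit of qHTS concentration-response.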

[5] = Cell Viability - MRC5 (AID 434; calls by dose curve;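 note: potency is the fitted concentration of half-maximal effect; potency reflects cytotoxicity seen as loss of intracellular ATP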); conditions: MRC5 lung fibroblast viability, qHTS
Procedure, shortened: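 MRC5 normal human lung fibroblasts, 1500 cells/well, exposed to compound for 40 hr at 37 C. Cellular ATP was read by CellTiter-Glo luminescence; data normalized to DMSO and 100 uM tamoxifen, with AC50 from Hill fits.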

[6] = Cell Viability - SK-N-SH (AID 435; calls by dose curve;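 note: potency is the fitted concentration of half-maximal effect; compound exposure lasted 40 h at 37 °C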); conditions: SK-N-SH neuroblastoma cell viability qHTS
Procedure, shortened: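 SK-N-SH neuroblastoma cells (1500/well) treated 40 h at 37 °C in complete medium; viability read as cellular ATP by CellTiter-Glo luminescence. Normalized to DMSO and 100 uM tamoxifen; AC50 from Hill fits of qHTS concentration-response.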

[7] = Cell Viability - N2a (AID 540);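 note: plate controls were DMSO alone for no effect and tamoxifen control for full effect; nearly all actives have a fitted effect of over 45% in size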
Procedure, shortened: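 First, 1500 N2a cells per well incubate 5 hr at 37 °C; next, compounds are added and incubated 40 hr at 37 °C; finally CellTiter-Glo is added and luminescence read after 20 min, with AC50 derived by Hill modeling.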

[8] = Cell Viability - SH-SY5Y (AID 544); conditions: SH-SY5Y neuroblastoma cell viability; at 92.2 µM (top of the series);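 note: 0% = DMSO alone and -100% = 100 µM tamoxifen; nearly all actives have a fitted effect of over 55% in size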
Procedure, shortened: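 Cytotoxicity is scored as a concentration-dependent fall in intracellular ATP in human SH-SY5Y cells treated 40 hr in complete culture medium. Potency is expressed as AC50 from a Hill equation fit.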

[9] = Cell Viability - Renal Proximal Tubule (AID 545);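 note: 0% = DMSO only and -100% = 100 µM tamoxifen; nearly all actives have a fitted effect of over 40% in size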
Procedure, shortened: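 Rat renal proximal tubule primary cells, 1000/well, exposed to compounds for 40 hr at 37 °C in complete medium; cellular ATP read by CellTiter-Glo luminescence. AC50 from concentration-response fitted with standard Hill equation.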

[10] = Cell Viability - Mesenchymal (AID 546);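 note: cells exposed to compound for 40 hours before reading; 0% = DMSO only and -100% = 100 µM tamoxifen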
Procedure, shortened: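 Human kidney mesenchymal cells from normal renal glomeruli, 1000 cells/well, rested 5 hr at 37 °C, then treated 40 hr at 37 °C in complete medium. Cellular ATP read by CellTiter-Glo luminescence; AC50 from Hill-equation fits.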

[11] = Cellular Toxicity (caspase-3) HepG2 (AID 654);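 note: cells exposed to compound for 16 hours before reading; 0% = DMSO alone and 100% = caspase signal from 100 µM tamoxifen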
Procedure, shortened: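 qHTS, HepG2, 1500 cells/well, complete medium; cpd 16 h 37 °C; Caspase-Glo 3/7, 20 min RT; lum. Norm: DMSO vs 100 uM tamoxifen; AC50 Hill fit.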

[12] = Cellular Toxicity (caspase-3) Jurkat (AID 655);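 note: cells exposed to compound for 16 h at 37 °C before reading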
Procedure, shortened: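 Jurkat cells (5000/well) in complete medium exposed 16 h at 37 C; caspase-3/7 activity read by Caspase-Glo luminescence after 20 min at room temperature. Normalized to DMSO and 100 uM tamoxifen; AC50 from Hill fits.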

[13] = Cellular Toxicity (caspase-3) HUV-EC-C (AID 656);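 note: 0% = DMSO basal and 100% = 100 µM tamoxifen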
Procedure, shortened: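 HUV-EC-C cells (1000/well) in complete medium, compound-treated 16 h at 37 °C; caspase-3/7 activity read by Caspase-Glo 3/7 luminescence. Normalized to DMSO (basal) and 100 uM tamoxifen (100%); AC50 from Hill-equation concentration-response fits.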

[14] = Cellular Toxicity (caspase-3) SHSY5Y (AID 657)
Procedure, shortened: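 SH-SY5Y human neuroblastoma cells, 1500/well, exposed to compound for 16 hours at 37 °C in complete medium. Caspase-3/7 activity read by Caspase-Glo luminescence after 1 hr at room temperature, normalized to DMSO and 10 uM staurosporine; AC50 from Hill fit.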

[15] = Cellular Toxicity (caspase-3) BJ (AID 658);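 note: 0% = DMSO basal and 100% = 10 µM staurosporine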
Procedure, shortened: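 BJ human foreskin fibroblasts, 1000 cells/well, treated 16 hours at 37 °C in complete medium; caspase 3/7 activity by Caspase-Glo luminescence after 1 hr at room temperature. Normalized to DMSO and 10 uM staurosporine; AC50 from Hill fits.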

[16] = Cellular Toxicity (caspase-3) MRC-5 (AID 659);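 note: 0% = DMSO basal and 100% = 10 µM staurosporine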
Procedure, shortened: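 MRC-5 human normal lung fibroblasts, 1500 cells/well, treated 16 h at 37 °C in complete medium. Caspase 3/7 measured by Caspase-Glo luminescence after 1 h at room temperature. Normalized to DMSO and 10 uM staurosporine; AC50 from Hill fit.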

[17] = Cellular Toxicity (caspase-3) Mesangial (AID 660)
Procedure, shortened: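 Concentration-response qHTS: compound-induced rise in caspase 3/7 luminescence in human mesangial cells after 16 h, normalized to DMSO and 100 uM tamoxifen controls.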

[18] = Cellular Toxicity (caspase-3) SK-N-SH (AID 661);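 note: 0% = DMSO basal and 100% = 10 µM staurosporine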
Procedure, shortened: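 Caspase 3/7 activation is measured as a luminescence increase from aminoluciferin released by substrate cleavage in SK-N-SH cells after 16 hr compound treatment; values are AC50 from concentration-response curves.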

[19] = Cellular Toxicity (caspase-3) H-4-II-E (AID 663);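 note: cells exposed to compound for 16 hr before readout; 0% = DMSO basal and 100% = 100 µM tamoxifen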
Procedure, shortened: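 Rat hepatoma H-4-II-E cells (1500/well) plated 5 hr, then exposed to compound titrations for 16 hr at 37 °C. Caspase-Glo 3/7 luminescence read after 20 min at RT; data normalized to DMSO and 100 uM tamoxifen, AC50 from Hill fits.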

[20] = Cellular Toxicity (caspase-3) Hek293 (AID 664);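 note: cells exposed to compound for 16 h at 37 °C before readout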
Procedure, shortened: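 Activation of caspase-3/7 is measured as increased luminescence from cleaved peptide-aminoluciferin substrate in HEK293 cells treated 16 hours at 37 °C. AC50 values come from Hill-equation fits of concentration-response data.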

[21] = Cellular Toxicity (caspase-3) N2a (AID 665);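 note: compound exposure lasted 16 h at 37 °C before readout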
Procedure, shortened: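 Plated mouse neuroblastoma N2a cells received titrated compounds for 16 h in complete medium. Caspase activity was then detected with a peptide-aminoluciferin luminescent reagent.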

[22] = Cellular Toxicity (caspase-3) NIH 3T3 (AID 666);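 note: caspase signal read after 16 h compound exposure; 0% = DMSO basal and 100% = 100 µM tamoxifen stimulation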
Procedure, shortened: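 Concentration-response qHTS in NIH 3T3 mouse fibroblasts scores caspase-3/7 activation as rising luminescence after 16 hr compound exposure. Signals are scaled between DMSO-only and 100 uM tamoxifen.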

[23] = Cellular Toxicity (caspase-3) Renal Proximal Tubule (AID 667);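 note: cells exposed to compound for 16 hours at 37 °C before detection; 0% = DMSO basal and 100% = 10 µM staurosporine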
Procedure, shortened: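 Freshly isolated primary rat kidney proximal tubule cells, 1000/well, treated 16 hr at 37 °C, then Caspase-Glo 3/7 luminescence after 1 hr. Normalized to DMSO and 10 uM staurosporine; AC50 from Hill fit.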

[24] = MultiTox-Fluor Cytotoxicity Assay - LYMP1-001 - Dead Cells (AID 946);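 note: 0% = DMSO and 100% = tetraoctylammonium bromide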
Procedure, shortened: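 AC50 from Hill fit of concentration-response; data normalized to DMSO (basal) and 15 uM tetraoctylammonium bromide (100%). LYMP1-001 lymphoblastoid cells, 2500/well, 16 hr compound at 37 C; dead-cell protease fluorescence, Ex/Em 485/520.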

[25] = MultiTox-Fluor Cytotoxicity Assay - LYMP1-001 - Live Cells (AID 947);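 note: 0% = DMSO only and full inhibition = tetraoctylammonium bromide control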
[26] = Cell Viability - LYMP1-002 - Assay at 16 hr (AID 948);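 note: 0% = DMSO alone and full effect = 92 µM tetraoctylammonium bromide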
Procedure, shortened: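 LYMP1-002 human lymphoblastoid cells, 2500/well, were treated with compounds for 16 hr at 37 C in complete medium. Viability was read as intracellular ATP by CellTiter-Glo luminescence, and AC50 was derived from a Hill fit to concentration-response data.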

[27] = MultiTox-Fluor Cytotoxicity Assay - LYMP1-002 - Live Cells (AID 955); note: % is set by controls: 0 for no effect and ±100 for the full control effect
Procedure, shortened: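 Cytotoxicity in the human lymphoblastoid line LYMP1-002 is measured as loss of live-cell protease activity after 16 h treatment in complete culture medium. AC50 is derived from Hill-equation fits of qHTS concentration-response data.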

[28] = MultiTox-Fluor Cytotoxicity Assay - LYMP1-002 - Dead Cells (AID 960);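 note: 0% = DMSO and 100% = tetraoctylammonium bromide; nearly all actives have a fitted effect of over 60% in size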
Procedure, shortened: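 Acute cytotoxicity in a human lymphoblastoid line is scored as rising dead-cell protease signal after 16 hr exposure at 37 C, measured fluorometrically (485/520).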

[29] = MultiTox-Fluor Cytotoxicity Assay - LYMP1-003 - Dead Cells (AID 961);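 note: 0% = DMSO and 100% = tetraoctylammonium bromide; nearly all actives have a fitted effect of over 70% in size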
Procedure, shortened: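 Human lymphoblastoid LYMP1-003 cells (2500/well) were treated with compounds for 16 hr at 37 C in complete medium. Dead-cell protease release was read by bis-AAF-R110 fluorescence (Ex/Em 485/520). AC50 came from Hill fits, normalized to DMSO and 15 uM tetraoctylammonium bromide.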

[30] = MultiTox-Fluor Cytotoxicity Assay - LYMP1-003 - Live Cells (AID 962);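 note: 0% = DMSO only and full loss = 92 µM tetraoctylammonium bromide; cytotoxic hits lower the live-cell protease signal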
Procedure, shortened: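 Cells plated at 2500 per well and incubated 5 hr; compounds added and incubated 16 hr at 37 C; MultiTox-Fluor reagent added for 60 min at room temperature; fluorescence of liberated AFC measured at 405/510 nm.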

[31] = Cell Viability - LYMP1-003 - Assay at 24 hr (AID 963);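 note: plate controls were DMSO only for no effect and tetraoctylammonium bromide positive control for full effect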
Procedure, shortened: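 Acute toxicity in LYMP1-003 lymphoblastoid cells: 24 hr compound treatment at 37 C, ATP measured with CellTiter-Glo after 30 min at room temperature. AC50 derived by fitting the Hill equation to qHTS titrations.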

[32] = Cell Viability - LYMP2-003 (AID 965);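 note: cells exposed to compounds for 24 h before reading; 0% = DMSO only and full effect = 92 µM tetraoctylammonium bromide; nearly all actives have a fitted effect of over 50% in size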
Procedure, shortened: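 Human lymphoblastoid LYMP2-003 cells, 2500/well, exposed to compounds for 24 h at 37 C in complete medium. Viability read as intracellular ATP by CellTiter-Glo luminescence; AC50 from Hill-equation fits of qHTS concentration-response data.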

[33] = Cell Viability - LYMP2-004 (AID 966);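 note: plate controls were DMSO only for no effect and tetraoctylammonium bromide control for full effect; nearly all actives have a fitted effect of over 65% in size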
Procedure, shortened: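 Acute toxicity is scored as a concentration-dependent drop in intracellular ATP, quantified by luciferase luminescence, in human lymphoblastoid cells exposed to compound for 24 hr. AC50 derives from Hill-equation modelling.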

[34] = Cell Viability - LYMP2-005 (AID 967);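 note: plate controls were DMSO only for no effect and 92 µM tetraoctylammonium bromide control for full effect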
Procedure, shortened: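 Human lymphoblastoid LYMP2-005 cells, 2,500 per well in complete medium, rested 5 h at 37C then compound-treated 24 h at 37C. Intracellular ATP read by CellTiter-Glo luminescence after 30 min at room temperature; AC50 from Hill-equation fits of concentration-response data.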

[35] = Cell Viability - LYMP2-009 (AID 968);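 note: 0% = DMSO alone and the full-kill end = tetraoctylammonium bromide at 92 µM; nearly all actives have a fitted effect of over 55% in size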
[36] = Cell Viability - LYMP2-011 (AID 969);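 note: 0% = DMSO only and full inhibition = 92 µM tetraoctylammonium bromide; nearly all actives have a fitted effect of over 60% in size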
Procedure, shortened: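 Acute toxicity is scored as a concentration-dependent drop in intracellular ATP of a human lymphoblastoid line after 24 hr treatment. Values are AC50s modeled with the Hill equation.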

[37] = Cell Viability - LYMP2-013 (AID 970);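 note: 0% = DMSO only and full inhibition = tetraoctylammonium bromide control; nearly all actives have a fitted effect of over 55% in size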
Procedure, shortened: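 Acute toxicity was measured in human lymphoblastoid cells (2500/well) exposed to compound titrations for 24 hr, with ATP luminescence (CellTiter-Glo) as read-out and AC50 fitted by Hill equation.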

[38] = Cell Viability - LYMP2-015 (AID 971);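 note: 0% = DMSO only and full effect = 92 µM tetraoctylammonium bromide; nearly all actives have a fitted effect of over 55% in size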
Procedure, shortened: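 Acute toxicity was scored as a concentration-dependent drop in intracellular ATP in lymphoblastoid cells after 24 hr compound exposure in complete medium. Detection used CellTiter-Glo luciferase luminescence.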

[39] = Cell Viability - LYMP2-017 (AID 972)
Procedure, shortened: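 Steps: plate 2500 lymphoblastoid cells per well; incubate 5 hr at 37 C; add compound across a concentration series and incubate 24 hr at 37 C; add CellTiter-Glo and read luminescence after 30 min at room temperature; fit Hill curves for AC50.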

[40] = Cell Viability - LYMP2-019 (AID 973)
Procedure, shortened: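 Cells plated at 2500/well and allowed 5 hr at 37 C before compound addition. After 24 hr incubation, CellTiter-Glo reagent was added, plates sat 30 min at room temperature, and luminescence was recorded.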

[41] = Cell Viability - LYMP2-021 (AID 974)
Procedure, shortened: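 Concentration-response cytotoxicity in a human lymphoblastoid line: 24 hr treatment at 37 C in complete culture medium, tetraoctylammonium bromide as positive control, luminescent ATP quantitation as viability measure.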

CO[C@H]1/C=C/O[C@@]2(C)Oc3c(C)c(O)c4c(O)c(c(/C=N/N5CCN(C)CC5)c(O)c4c3C2=O)NC(=O)/C(C)=C\C=C\[C@H](C)[C@H](O)[C@@H](C)[C@@H](O)[C@@H](C)[C@H](OC(C)=O)[C@@H]1C
active: viability change, negative = cytotoxic [8] -92.1%
inactive: Potency [1] > 92 µM | Potency [2] > 92 µM | Potency [3] > 92 µM | Potency [4] > 92 µM | Potency [5] > 92 µM | Potency [6] > 92 µM | outcome [7] | outcome [9] | outcome [10] | outcome [11] | outcome [12] | outcome [13] | outcome [14] | outcome [15] | outcome [16] | outcome [17] | outcome [18] | outcome [19] | outcome [20] | outcome [21] | outcome [22] | outcome [23] | outcome [24] | outcome [25] | outcome [26] | outcome [27] | outcome [28] | outcome [29] | outcome [30] | outcome [31] | outcome [32] | outcome [33] | outcome [34] | outcome [35] | outcome [36] | outcome [37] | outcome [38] | outcome [39] | outcome [40] | outcome [41]
